D1 ag: Allosteric Agonists of the Human D1 Dopamine Receptor: qHTS; AID 504660, 2011; activation, % at 2 µM; 360,000 compounds, 1% hits; HEK293 T-REx D1 cells, calcium flux, agonist mode; note: 0% is about no effect
Target sequence (P21728 whole entry, looked up): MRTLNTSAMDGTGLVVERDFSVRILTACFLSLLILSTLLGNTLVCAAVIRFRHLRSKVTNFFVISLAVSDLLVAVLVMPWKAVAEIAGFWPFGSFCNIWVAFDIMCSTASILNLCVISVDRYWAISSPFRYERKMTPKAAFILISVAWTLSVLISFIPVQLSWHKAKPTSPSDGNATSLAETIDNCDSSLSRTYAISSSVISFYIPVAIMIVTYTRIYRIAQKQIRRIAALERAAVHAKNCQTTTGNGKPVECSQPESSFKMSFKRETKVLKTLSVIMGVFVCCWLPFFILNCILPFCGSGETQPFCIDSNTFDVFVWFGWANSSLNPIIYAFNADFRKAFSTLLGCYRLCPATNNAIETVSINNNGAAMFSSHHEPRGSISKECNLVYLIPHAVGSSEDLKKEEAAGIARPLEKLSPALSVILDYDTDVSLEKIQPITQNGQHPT
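Tetracycline-induced HEK293 TREx D1 cells, force-coupled to calcium signalling, were dye-loaded with a no-wash calcium kit. Compound was pin-added after a 10 s baseline. Fluorescence was read kinetically at 1 cycle/s for 180 s, with calcium rises flagged as agonism.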
D1 PAM: Potentiators of Human D1 Dopamine Receptor: qHTS | potentiation, % at 10 µM | D(1A) dopamine receptor (Homo sapiens), P21728 | 360,000 compounds, 0.036% hits | HEK293 TREx D1 cells, calcium flux, dopamine EC20 potentiation; in the data active = potentiation above about 30%; note: 0% is about no effect
USP1-UAF1 inh: Inhibitors of USP1/UAF1: Primary Screen | recombinant USP1/UAF1, Ub-Rhodamine cleavage fluorescence | AID 743255, 2014 | Potency, µM (top dose mostly 57.1 µM), without a hit: at the highest dose activity change, negative = inhibition, actives largely listed as inhibitors | Ubiquitin carboxyl-terminal hydrolase 1 (Homo sapiens), O94782 | 390,000 compounds, 0.23% hits; active = well fitted inhibition curve with a large enough effect; inconclusive = small, poorly fitted or top-dose-only effect; inactive = no such curve, though single readings can be large or run the other way; note: potency is the fitted concentration of half-maximal effect; % is set by controls: 0 for no effect and ±100 for the full control effect; nearly all actives have a fitted effect of over 60% in size
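High-throughput fluorogenic screen: 1nM USP1/UAF1 complex, Ub-Rho substrate 150nM final, 50mM HEPES pH 7.8 with 0.5mM EDTA, 0.1 mg/ml BSA, 1mM TCEP and 0.01% Tween-20.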
TRHR ag: qHTS for Small Molecule Agonists and Allosteric Enhancers of Human TRH Receptor: Primary Screen for Agonists. TRHR cells, calcium flux fluo-8, FDSS agonist mode. 360,000 compounds, 0.18% hits. activation, % at 2 µM. Thyrotropin-releasing hormone receptor (Homo sapiens), P34981; note: 0% is about no effect
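TRHR-expressing cells loaded with fluo-8 calcium dye; 23 nL library compound pin-transferred, kinetic FDSS fluorescence (Ex 480/Em 530) recorded about 180 s for agonist-induced calcium release, before a 10 nM TRH EC20 addition for potentiator mode.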
TRHR enhancer: qHTS for Small Molecule Agonists and Allosteric Enhancers of Human TRH Receptor: Primary Screen for Enhancers | 360,000 compounds, 0.66% hits | TRHR cells, fluo-8 calcium fluorescence, EC20 TRH enhancement | enhancement, % at 2 µM | AID 493056, 2011; in the data active = enhancement above about 30%; note: 0% is about no effect
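TRHR-expressing cells loaded with fluo-8 calcium dye were read kinetically (ex 480/em 530) during compound addition, then stimulated with an EC20 of TRH (10 nM final). Enhancement of the Gq-mediated intracellular calcium response was scored.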
D1 antagonist: Antagonist of Human D 1 Dopamine Receptor: qHTS. D(1A) dopamine receptor (Homo sapiens), P21728. HEK293 TREx D1 cells, calcium flux, dopamine EC80; stronger effect = lower value. activity change, negative = inhibition, % at 10 µM. 360,000 compounds, 3.2% hits. AID 504652, 2011; in the data active = activity change below about -30%; note: % is set by controls: 0 for no effect and ±100 for the full control effect
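Compound effects on dopamine-evoked calcium signalling were measured in tetracycline-induced HEK293 Trex D1 cells. Dopamine at EC80 followed a 180 s compound pre-read, and fluorescence was tracked kinetically for 180 s more.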
* marks the source's active call; other numbers are inactive results; ? = inconclusive; . = not tested or not shown. In the library only some 4.4% were active in any assay of this set; here they are far more common. Cut-off read from the data, not from the text of the source, unless noted: active = activation above about 30%; inactive = the rest.

SMILES | D1 ag | D1 PAM | USP1-UAF1 inh | TRHR ag | TRHR enhancer | D1 antagonist
O=C(COc1ccc(Cl)cc1)N1CCN(C(=O)c2cccs2)CC1 | 6 | -2 | -10% | 1 | 9 | -61*
O=c1[nH]c(Nc2ccc(F)cc2)cc2ccccc12 | 1 | 2 | 13µM* | 2 | 4 | -3
O=C(O)c1ccccc1-c1c2cc(I)c(=O)c(I)c-2oc2c(I)c(O)c(I)cc12 | . | . | 22µM* | . | . | .
CCOC(=O)Cn1c(=O)oc2cc(S(=O)(=O)N3CCN(c4ccc(Cl)cc4)CC3)ccc21 | 0 | 0 | -4% | 0 | -1 | -12
NC(=O)CC[C@H](NC(=O)c1ccc(F)cc1)C(=O)OCC(=O)Nc1c(F)c(F)c(F)c(F)c1F | 4 | -3 | -17% | 0 | 0 | -7
COc1ccc(CNC(=O)c2ccc3nc(CCc4ccccc4)oc3c2)c(OC)c1 | 30 | -2 | -25% | 2 | 20 | -42*
CC(C)Nc1nc2c(S(=O)(=O)c3cccc(Cl)c3)nnn2c2ccsc12 | 2 | -8 | -9% | 1 | -18 | -57*
COC(=O)c1c(C)oc2ccc(N(C(=O)Oc3ccccc3)S(=O)(=O)c3ccc(C(C)(C)C)cc3)cc12 | 1 | 1 | ? | -1 | -7 | -7
COc1ccc(OCCCn2c(=O)oc3ccc(C)cc32)cc1 | 73* | 2 | -24% | -1 | 3 | -32*
CSCC(C)N1CCC(CO)(CCc2ccccc2)CC1 (configuration not stated) | 3 | 6 | -16% | 0 | -2 | -5
Cn1c(SCC(=O)N2CC(=O)Nc3ccccc32)nc2ccccc2c1=O | 1 | 3 | -15% | 0 | -4 | -4
CN1CCC(=NOc2ccc([N+](=O)[O-])cc2)CC1 | 11 | -9 | -12% | 2 | -6 | -52*
COc1cc(/C=C(\C#N)C(=O)Nc2ccccc2)ccc1OCCN1CCOCC1 | 1 | -7 | -13% | 1 | 0 | -22
COC(=O)C1CCN(C(=O)COC(=O)c2ccc(=O)n(Cc3ccccc3)n2)CC1 | 3 | 4 | -7% | 0 | 1 | 4
CCc1ccc(NC(=S)NCc2ccccc2)cc1 | 6 | -7 | -16% | -1 | -1 | -38*
O=C1c2ccc([N+](=O)[O-])cc2C(=O)N1c1ccc(Cl)cn1 | 0 | 2 | -11% | 1 | -7 | 1
O/C(=C\c1ccc2ccccc2n1)c1ccncc1 | 45* | -3 | ? | 17 | -2 | 6
Cc1ccc(-n2c(-c3cccc(C)c3)nc3c(cnn3-c3ccccc3)c2=O)cc1 | 4 | -2 | 2% | 1 | -3 | 5
COc1ccc(S(=O)(=O)NC2CCCCC2)cc1-n1cnnn1 | 0 | -5 | -5% | 1 | -2 | -3
Cc1nn(C)c(C)c1N1C(=O)c2cccc3c(Br)ccc(c23)C1=O | 13 | -16 | -11% | 0 | -2 | -25
COc1ccccc1NC(=S)NNC(=O)c1ccccc1Br | 1 | -9 | -4% | -1 | 11 | -80*
CC(Sc1ccc(Cl)cc1)C(=O)Nc1ccc(S(=O)(=O)N2CCOCC2)cc1 (configuration not stated) | 56* | -10 | -14% | -2 | 9 | -21
COc1ccc(S(=O)(=O)NCc2ccc3c(c2)OCO3)cc1C | 1 | -1 | ? | 0 | 0 | -87*
O=C(Cc1ccc(F)cc1)NCCc1csc2nc(-c3ccccc3F)nn12 | -1 | 0 | -16% | -1 | 2 | 9
CCOC(=O)c1noc2ncnc(Nc3cccc(OC)c3)c12 | 1 | -3 | -6% | 0 | 0 | -14
SMILES | D1 ag | D1 PAM | USP1-UAF1 inh | TRHR ag | TRHR enhancer | D1 antagonist
Cc1cc(C)n(C(=O)CNC(=O)c2cccc(Cl)c2)n1 | 2 | -5 | -7% | 1 | -2 | 6
Cc1nc(Cl)c(C(=O)NCc2ccccc2)c(C)c1Cl | 2 | -3 | -3% | 0 | -6 | 3
Cc1nn(-c2ccc(N3CCCCC3)nn2)c(C)c1CCC(=O)Nc1ccc(F)cc1F | 1 | -5 | -8% | 0 | 5 | -19
CCc1c(C)c2cc3c(c(C)c2oc1=O)OCN(CCc1ccccc1F)C3 | 0 | 0 | ? | -2 | 4 | -7
CN(CCC#N)C(=S)Nc1ccc(F)cc1 | 2 | -2 | -19% | -2 | -2 | -31*
CCc1ccc(CNc2ccc(N3CCN(C(C)=O)CC3)cc2)cc1 | 34* | 0 | -8% | 1 | 5 | -14
Cc1cc(OCc2cc(C(=O)NCc3csc(C(C)C)n3)no2)cc(C)c1Cl | 71* | 6 | -21% | 3 | 3 | -41*
Cc1ccc(C2=NS(=O)(=O)N(C)C(C(=O)NCc3ccc(F)cc3)=C2)cc1 | 10 | -14 | -10% | -1 | -5 | -5
CCCCn1cc(C(=O)c2cc(Br)ccc2O)cc(C#N)c1=O | 31* | -9 | -23% | -1 | 0 | -21
CCOc1ccc(OCC(O)CNC2CCN(Cc3ccccc3)CC2)cc1 (configuration not stated) | 22 | 2 | 5% | 1 | 4 | 1
O=C(CSC1CC(=O)N(CCc2ccccc2)C1=O)Nc1cccc(Cl)c1 (configuration not stated) | 33* | 0 | -21% | -2 | -9 | -4
CCOc1ccc(NC(=O)N2CCC(N3CCCCC3)CC2)cc1 | 0 | -2 | 0% | 1 | 7 | -1
O=S(=O)(c1cccc(C(F)(F)F)c1)N1CCC(Oc2ccc(-n3cnnn3)cc2)CC1 | 3 | -2 | 3% | 1 | -5 | -19
COc1ccc(NC(=O)Cn2c(=O)n(Cc3ccco3)c(=O)c3oc4ccccc4c32)cc1Cl | 0 | -3 | -15% | 1 | -4 | 7
O=C(CSc1nnc(CNC(=O)c2ccccc2)o1)Nc1ccc2c(c1)OCO2 | 0 | 1 | -4% | 0 | -4 | 8

Bioassay records: PubChem, National Center for Advancing Translational Sciences (NCATS)
